Test results reported in PubChem BioAssay (NCI).
Several values for one entry are separate records, joined by “and”; a condition that tells them apart may be missing. Equal values may be shown once. About 83,000 compounds went through this panel and 20% of them were active in at least one assay; those are over-represented in the sample as a whole.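 How to read the values: 0–100, growth inhibition (40 = 60% inhibited); 0, no net growth; -100 to 0, cell death (-40 = 40% of starting cells died; -100 = all dead).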 Activity calls are given as the source filed them. How the source made its calls: active means growth percent below 10; inactive means the rest.

Key:
Assay in all cases: NCI-60 one-dose screen, 48 h (100 = growth as untreated, 0 = no growth, -100 = all killed)
Details in all cases: 10 µM unless noted
HCT-15 colon = tested on: HCT-15 colon
HT29 colon = tested on: HT29 colon
SNB-75 CNS = tested on: SNB-75 CNS
SNB-19 CNS = tested on: SNB-19 CNS
U251 CNS = tested on: U251 CNS
PC-3 prostate = tested on: PC-3 prostate
SK-MEL-5 melanoma = tested on: SK-MEL-5 melanoma
LOX IMVI melanoma = tested on: LOX IMVI melanoma
SK-MEL-28 melanoma = tested on: SK-MEL-28 melanoma
SK-MEL-2 melanoma = tested on: SK-MEL-2 melanoma
SN12C renal = tested on: SN12C renal
UO-31 renal = tested on: UO-31 renal
ACHN renal = tested on: ACHN renal
CAKI-1 renal = tested on: CAKI-1 renal
A498 renal = tested on: A498 renal
CCRF-CEM leukemia = tested on: CCRF-CEM leukemia
EKVX NSCLC = tested on: EKVX NSCLC
TK-10 renal = tested on: TK-10 renal
HL-60(TB) leukemia = tested on: HL-60(TB) leukemia
UACC-62 melanoma = tested on: UACC-62 melanoma

Measured: growth

CC(Oc1ccc(-c2ccccc2)cc1)C(=O)O (stereo unspecified)
inactive: HCT-15 colon 108% | HT29 colon 103% | SNB-75 CNS 91.6% | SNB-19 CNS 97% | U251 CNS 97.4% | PC-3 prostate 101% | SK-MEL-5 melanoma 97% | LOX IMVI melanoma 104% | SK-MEL-28 melanoma 110% | SK-MEL-2 melanoma 107% | SN12C renal 104% | UO-31 renal 91.8% | ACHN renal 104% | CAKI-1 renal 99.2% | A498 renal 77.7% | CCRF-CEM leukemia 98.4%

CC[C@H](C)[C@H](NC(=O)C12CC(NC)(C1)C2)C(=O)N(C)[C@H](C[C@@H](OC(C)=O)c1nc(C(=O)N[C@@H](Cc2ccccc2)C[C@H](C)C(=O)OC)cs1)C(C)C
inactive: HCT-15 colon 18.4% | SNB-75 CNS 23.5% | SNB-19 CNS 33.5% | U251 CNS 12.7% | PC-3 prostate 23.6% | SK-MEL-28 melanoma 53.4% | SK-MEL-2 melanoma 36.7% | EKVX NSCLC 37.3% | SN12C renal 47.2% | UO-31 renal 40.7% | TK-10 renal 48.5% | ACHN renal 33.9% | CAKI-1 renal 91.2%
active: HT29 colon -4.54% | SK-MEL-5 melanoma -31.7% | LOX IMVI melanoma 5.36% | A498 renal -0.0952% | HL-60(TB) leukemia -32.5% | CCRF-CEM leukemia 1.27%

O=C(O)C1C(C(=O)O)C2(Cl)C(Cl)=C(Cl)C1(Cl)C2(Cl)Cl (stereo unspecified)
1.8% (active) and 114% (inactive): CCRF-CEM leukemia
inactive: HCT-15 colon 105% and 106% | HT29 colon 103% | SNB-75 CNS 82.3% and 93.7% | SNB-19 CNS 124% and 100% | U251 CNS 97.7% and 103% | PC-3 prostate 91.7% and 101% | UACC-62 melanoma 104% and 102% | LOX IMVI melanoma 107% and 98.1% | SK-MEL-28 melanoma 108% | SK-MEL-2 melanoma 108% and 113% | EKVX NSCLC 90.4% and 118% | SN12C renal 103% and 101% | UO-31 renal 73.1% and 92.2% | TK-10 renal 116% and 107% | ACHN renal 99.9% | CAKI-1 renal 116% | A498 renal 102% and 101% | HL-60(TB) leukemia 95.1%

C[N+]1(CC#CC[N+]2(C)CCCC2)CCCC1
inactive: HCT-15 colon 103% | HT29 colon 101% | SNB-75 CNS 88.4% | SNB-19 CNS 104% | U251 CNS 107% | PC-3 prostate 92.7% | SK-MEL-5 melanoma 101% | LOX IMVI melanoma 93.6% | SK-MEL-28 melanoma 111% | SK-MEL-2 melanoma 98.5% | EKVX NSCLC 97.5% | SN12C renal 102% | UO-31 renal 94.4% | ACHN renal 108% | CAKI-1 renal 97.1% | A498 renal 84.6% | HL-60(TB) leukemia 94.1% | CCRF-CEM leukemia 107%

Cc1ccc(P(=O)(O)O)cc1
inactive: HCT-15 colon 107% | HT29 colon 109% | SNB-75 CNS 107% | SNB-19 CNS 97.9% | U251 CNS 101% | PC-3 prostate 107% | UACC-62 melanoma 98.6% | LOX IMVI melanoma 104% | SK-MEL-28 melanoma 112% | SK-MEL-2 melanoma 109% | EKVX NSCLC 100% | SN12C renal 97.7% | UO-31 renal 96.6% | TK-10 renal 102% | ACHN renal 109% | CAKI-1 renal 97.2% | A498 renal 115% | HL-60(TB) leukemia 107% | CCRF-CEM leukemia 114%

C[C@]12CCC3[C@@H](C[C@@H]4SC(Nc5ccccc5)=N[C@@]45CC(=O)CC[C@]35C)[C@@H]1CCC2=O (stereo partly specified)
active: HCT-15 colon 1.93% | HT29 colon -55.6% | U251 CNS -82.4% | PC-3 prostate -16.1% | LOX IMVI melanoma -58.1% | SK-MEL-28 melanoma 1.73% | SK-MEL-2 melanoma 6.9% | SN12C renal -8.78% | UO-31 renal -89% | TK-10 renal -4.55% | ACHN renal -62.4% | CAKI-1 renal -45.6% | HL-60(TB) leukemia 6.25% | CCRF-CEM leukemia 3.23%
inactive: SNB-75 CNS 41.5% | SNB-19 CNS 21.9% | SK-MEL-5 melanoma 26.3% | EKVX NSCLC 49.4% | A498 renal 63.7%

COc1ccn(C)c(=O)c1C#N
inactive: HCT-15 colon 101% | HT29 colon 78.8% | SNB-75 CNS 114% | SNB-19 CNS 109% | U251 CNS 92% | PC-3 prostate 94.7% | SK-MEL-5 melanoma 98% | LOX IMVI melanoma 97% | SK-MEL-28 melanoma 106% | SK-MEL-2 melanoma 72.9% | EKVX NSCLC 105% | SN12C renal 105% | UO-31 renal 87.2% | ACHN renal 102% | CAKI-1 renal 100% | A498 renal 86.2% | HL-60(TB) leukemia 104% | CCRF-CEM leukemia 120%

O=C=Nc1ccc(Br)cc1
inactive: HCT-15 colon 96.5% | HT29 colon 118% | SNB-75 CNS 99.1% | SNB-19 CNS 111% | U251 CNS 110% | PC-3 prostate 78.8% | SK-MEL-5 melanoma 81% | LOX IMVI melanoma 106% | SK-MEL-28 melanoma 110% | SK-MEL-2 melanoma 109% | EKVX NSCLC 102% | SN12C renal 111% | UO-31 renal 102% | TK-10 renal 109% | ACHN renal 114% | CAKI-1 renal 104% | A498 renal 94.2% | HL-60(TB) leukemia 96.4% | CCRF-CEM leukemia 103%

Cn1cc(-c2csc(-c3cn(CCCCN4CCOCC4)c4ccc(F)cc34)n2)c2cccnc21
active: HT29 colon -64% | SK-MEL-28 melanoma -87.1% | CCRF-CEM leukemia -59.6%
inactive: HCT-15 colon 61.7% | SNB-75 CNS 61.9% | SNB-19 CNS 88.2% | U251 CNS 67.3% | PC-3 prostate 49.3% | UACC-62 melanoma 22.8% | LOX IMVI melanoma 67.6% | SK-MEL-2 melanoma 78.7% | EKVX NSCLC 72.7% | SN12C renal 72.2% | UO-31 renal 44.4% | TK-10 renal 75.4% | ACHN renal 86.3% | CAKI-1 renal 76.1% | A498 renal 46.7% | HL-60(TB) leukemia 76.2%

COc1ccc(N)cc1N
inactive: HCT-15 colon 102% | HT29 colon 113% | SNB-75 CNS 88.7% | SNB-19 CNS 101% | U251 CNS 106% | PC-3 prostate 88.2% | UACC-62 melanoma 105% | LOX IMVI melanoma 100% | SK-MEL-28 melanoma 120% | EKVX NSCLC 107% | SN12C renal 101% | UO-31 renal 70.8% | TK-10 renal 148% | ACHN renal 101% | CAKI-1 renal 101% | A498 renal 122% | HL-60(TB) leukemia 128% | CCRF-CEM leukemia 111%

COc1cc(-c2ccc(N)c(OC)c2)ccc1N
inactive: HCT-15 colon 110% | HT29 colon 97.5% | SNB-75 CNS 76.9% | SNB-19 CNS 102% | U251 CNS 99.2% | PC-3 prostate 105% | LOX IMVI melanoma 88.9% | SK-MEL-28 melanoma 111% | SK-MEL-2 melanoma 118% | EKVX NSCLC 96% | SN12C renal 104% | UO-31 renal 93.6% | TK-10 renal 107% | CAKI-1 renal 92.5% | A498 renal 118% | HL-60(TB) leukemia 118% | CCRF-CEM leukemia 113%

O=P1(N(CCCl)CCCl)NCCCO1 (stereo unspecified)
inactive: HCT-15 colon 106% | HT29 colon 102% | SNB-75 CNS 102% | SNB-19 CNS 102% | U251 CNS 96.8% | PC-3 prostate 106% | UACC-62 melanoma 94.4% | LOX IMVI melanoma 104% | SK-MEL-28 melanoma 114% | SK-MEL-2 melanoma 114% | EKVX NSCLC 101% | SN12C renal 95.4% | UO-31 renal 90.3% | ACHN renal 103% | CAKI-1 renal 99.8% | A498 renal 115% | CCRF-CEM leukemia 95.6%

O=C(Cc1ccccc1)c1ccccc1
active: CCRF-CEM leukemia 7.63%
inactive: HCT-15 colon 102% | HT29 colon 106% | SNB-75 CNS 86.8% | SNB-19 CNS 109% | U251 CNS 94.5% | PC-3 prostate 98.2% | UACC-62 melanoma 111% | LOX IMVI melanoma 106% | SK-MEL-28 melanoma 113% | SK-MEL-2 melanoma 110% | EKVX NSCLC 103% | SN12C renal 106% | UO-31 renal 90.2% | TK-10 renal 95.5% | ACHN renal 107% | CAKI-1 renal 101% | A498 renal 63.6% | HL-60(TB) leukemia 103%

COc1ccc(/C=C(/C)[N+](=O)[O-])cc1OC
-1.3% (active) and 25.2% (inactive): SN12C renal
0.7% (active) and 20.8% (inactive): CCRF-CEM leukemia
active: HCT-15 colon -25.4% and -17.4% | HT29 colon -70.6% and -16.3% | U251 CNS -46.5% and -15.8% | LOX IMVI melanoma -51.5% and -88.8% | SK-MEL-28 melanoma -50.9% and 4.89% | SK-MEL-2 melanoma 8.73% and 0.617% | UO-31 renal -63.9% and -93.1% | ACHN renal -1.7% and -73% | CAKI-1 renal -6.27% and -71.9% | HL-60(TB) leukemia -14.7% and -26%
inactive: SNB-75 CNS 78.5% and 53.6% | SNB-19 CNS 65.9% and 79.3% | PC-3 prostate 19.4% and 47.7% | UACC-62 melanoma 46.1% and 23.8% | EKVX NSCLC 65.6% and 84.6% | A498 renal 112% and 97.9%
-49.9% (active) and 70.4% (inactive): TK-10 renal
